# Measurements: the supplement of paper PMC4466140
# Tests used:
# Experiment in all cases: SPOT peptide array binding signal intensity (averaged, normalized) (arbitrary units (background-subtracted, floor 0; scale differs between SH3 domains)); higher = stronger binding of the SH3 domain to the peptide
# [1] = biological target: CaNbp2
# Outline: (§1)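 GST-fused SH3 domains from four yeast species were expressed in E. coli BL21(DE3), purified on glutathione Sepharose and incubated at 10 μg/ml overnight at 4°C in TBS-based blocking buffer on cellulose membranes carrying synthetic 15-mer peptides, with cysteines replaced by serines. Bound protein was detected with anti-GST antibody, an HRP anti-mouse secondary and luminol, then imaged and quantified with Genespotter. Binding signal is the normalized, background-subtracted spot intensity averaged over replicates, in arbitrary units that differ between domains.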
# [2] = biological target: CaRvs167
# Outline: as §1
# [3] = biological target: CaRvs167-3
# Outline: as §1
# [4] = biological target: CaSho1
# Outline: as §1
# [5] = biological target: CaSla1-D1-D2
# Outline: as §1
# [6] = biological target: CaSla1-D3
# Outline: as §1
# [7] = biological target: ScAbp1
# Outline: as §1
# [8] = biological target: ScBbc1
# Outline: as §1
# [9] = biological target: ScBem1-D1
# Outline: as §1
# [10] = biological target: ScBzz1-D1
# Outline: as §1
# [11] = biological target: ScBzz1-D2
# Outline: as §1
# [12] = biological target: ScCyk3
# Outline: as §1
# [13] = biological target: ScFus1
# Outline: as §1
# [14] = biological target: ScHof1
# Outline: as §1
# [15] = biological target: ScHse1
# Outline: as §1
# [16] = biological target: ScLsb1
# Outline: as §1
# [17] = biological target: ScLsb2
# Outline: as §1
# [18] = biological target: ScLsb3
# Outline: as §1
# [19] = biological target: ScLsb4
# Outline: as §1
# [20] = biological target: ScMyo3
# Outline: as §1
# [21] = biological target: ScMyo5
# Outline: as §1
# [22] = biological target: ScNbp2
# Outline: as §1
# [23] = biological target: ScPex13
# Outline: as §1
# [24] = biological target: ScRvs167
# Outline: as §1
# [25] = biological target: ScSho1
# Outline: as §1
# [26] = biological target: ScSla1-D1-D2
# Outline: as §1
# [27] = biological target: ScSla1-D3
# Outline: as §1
# [28] = biological target: SpAbp1-D1
# Outline: as §1
# [29] = biological target: SpBbc1
# Outline: as §1
# [30] = biological target: SpBzz1-D1
# Outline: as §1
# [31] = biological target: SpBzz1-D2
# Outline: as §1
# [32] = biological target: SpCyk3
# Outline: as §1
# [33] = biological target: SpHof1
# Outline: as §1
# [34] = biological target: SpHof1-2
# Outline: as §1
# [35] = biological target: SpHof1-3
# Outline: as §1
# [36] = biological target: SpHse1
# Outline: as §1
# [37] = biological target: SpLsb1
# Outline: as §1
# [38] = biological target: SpLsb4
# Outline: as §1
# [39] = biological target: SpMyo1
# Outline: as §1
# [40] = biological target: SpNbp2
# Outline: as §1
# [41] = biological target: SpPex13
# Outline: as §1
# [42] = biological target: SpRvs167
# Outline: as §1
# [43] = biological target: SpSla1-D1-D2
# Outline: as §1
# [44] = biological target: SpSla1-D3
# Outline: as §1
# [45] = biological target: AgAbp1
# Outline: as §1
# [46] = biological target: AgBbc1
# Outline: as §1
# [47] = biological target: AgBem1-D1
# Outline: as §1
# [48] = biological target: AgBzz1-D1
# Outline: as §1
# [49] = biological target: AgBzz1-D2
# Outline: as §1
# [50] = biological target: AgCyk3
# Outline: as §1
# [51] = biological target: AgFus1
# Outline: as §1
# [52] = biological target: AgHof1
# Outline: as §1
# [53] = biological target: AgHse1
# Outline: as §1
# [54] = biological target: AgLsb1
# Outline: as §1
# [55] = biological target: AgLsb4
# Outline: as §1
# [56] = biological target: AgMyo5
# Outline: as §1
# [57] = biological target: AgNbp2
# Outline: as §1
# [58] = biological target: AgRvs167
# Outline: as §1
# [59] = biological target: AgSho1
# Outline: as §1
# [60] = biological target: AgSla1-D1-D2
# Outline: as §1
# [61] = biological target: AgSla1-D3
# Outline: as §1
# [62] = biological target: CaAbp1-D1
# Outline: as §1
# [63] = biological target: CaAbp1-D2
# Outline: as §1
# [64] = biological target: CaBbc1
# Outline: as §1
# [65] = biological target: CaBem1-D1
# Outline: as §1
# [66] = biological target: CaBzz1-D1
# Outline: as §1
# [67] = biological target: CaBzz1-D2
# Outline: as §1
# [68] = biological target: CaCyk3
# Outline: as §1
# [69] = biological target: CaFus1
# Outline: as §1
# [70] = biological target: CaHof1
# Outline: as §1
# [71] = biological target: CaHse1
# Outline: as §1
# [72] = biological target: CaLsb1
# Outline: as §1
# [73] = biological target: CaLsb4
# Outline: as §1
# [74] = biological target: CaMyo5
# Outline: as §1
binder,measurement,setting,value
TTAPALPSLPPPPLL,SPOT peptide array binding signal intensity,[1],≤ 0
same,SPOT peptide array binding signal intensity,[2],1
same,SPOT peptide array binding signal intensity,[3],1
same,SPOT peptide array binding signal intensity,[4],≤ 0
same,SPOT peptide array binding signal intensity,[5],≤ 0
same,SPOT peptide array binding signal intensity,[6],0.25
same,SPOT peptide array binding signal intensity,[7],1
same,SPOT peptide array binding signal intensity,[8],1
same,SPOT peptide array binding signal intensity,[9],2
same,SPOT peptide array binding signal intensity,[10],190
same,SPOT peptide array binding signal intensity,[11],≤ 0
same,SPOT peptide array binding signal intensity,[12],≤ 0
same,SPOT peptide array binding signal intensity,[13],≤ 0
same,SPOT peptide array binding signal intensity,[14],2250
same,SPOT peptide array binding signal intensity,[15],≤ 0
same,SPOT peptide array binding signal intensity,[16],≤ 0
same,SPOT peptide array binding signal intensity,[17],≤ 0
same,SPOT peptide array binding signal intensity,[18],≤ 0
same,SPOT peptide array binding signal intensity,[19],≤ 0
same,SPOT peptide array binding signal intensity,[20],2800
same,SPOT peptide array binding signal intensity,[21],2300
same,SPOT peptide array binding signal intensity,[22],≤ 0
same,SPOT peptide array binding signal intensity,[23],214
same,SPOT peptide array binding signal intensity,[24],≤ 0
same,SPOT peptide array binding signal intensity,[25],42
same,SPOT peptide array binding signal intensity,[26],≤ 0
same,SPOT peptide array binding signal intensity,[27],1.5
same,SPOT peptide array binding signal intensity,[28],≤ 0
same,SPOT peptide array binding signal intensity,[29],7.5
same,SPOT peptide array binding signal intensity,[30],124
same,SPOT peptide array binding signal intensity,[31],≤ 0
same,SPOT peptide array binding signal intensity,[32],1
same,SPOT peptide array binding signal intensity,[33],≤ 0
same,SPOT peptide array binding signal intensity,[34],39.8
same,SPOT peptide array binding signal intensity,[35],≤ 0
same,SPOT peptide array binding signal intensity,[36],≤ 0
same,SPOT peptide array binding signal intensity,[37],≤ 0
same,SPOT peptide array binding signal intensity,[38],≤ 0
same,SPOT peptide array binding signal intensity,[39],1940
same,SPOT peptide array binding signal intensity,[40],≤ 0
same,SPOT peptide array binding signal intensity,[41],11
same,SPOT peptide array binding signal intensity,[42],≤ 0
same,SPOT peptide array binding signal intensity,[43],4
same,SPOT peptide array binding signal intensity,[44],2
NSMRPPLLIPAATTK,SPOT peptide array binding signal intensity,[45],0.5
same,SPOT peptide array binding signal intensity,[46],13.5
same,SPOT peptide array binding signal intensity,[47],450
same,SPOT peptide array binding signal intensity,[48],19
same,SPOT peptide array binding signal intensity,[49],16.5
same,SPOT peptide array binding signal intensity,[50],1
same,SPOT peptide array binding signal intensity,[51],384
same,SPOT peptide array binding signal intensity,[52],20.5
same,SPOT peptide array binding signal intensity,[53],210
same,SPOT peptide array binding signal intensity,[54],128
same,SPOT peptide array binding signal intensity,[55],12
same,SPOT peptide array binding signal intensity,[56],15
same,SPOT peptide array binding signal intensity,[57],114
same,SPOT peptide array binding signal intensity,[58],2.33
same,SPOT peptide array binding signal intensity,[59],390
same,SPOT peptide array binding signal intensity,[60],4
same,SPOT peptide array binding signal intensity,[61],1.75
same,SPOT peptide array binding signal intensity,[62],63.5
same,SPOT peptide array binding signal intensity,[63],121
same,SPOT peptide array binding signal intensity,[64],47.2
same,SPOT peptide array binding signal intensity,[65],378
same,SPOT peptide array binding signal intensity,[66],190
same,SPOT peptide array binding signal intensity,[67],111
same,SPOT peptide array binding signal intensity,[68],5.5
same,SPOT peptide array binding signal intensity,[69],1550
same,SPOT peptide array binding signal intensity,[70],0.5
same,SPOT peptide array binding signal intensity,[71],103
same,SPOT peptide array binding signal intensity,[72],13.2
same,SPOT peptide array binding signal intensity,[73],516
same,SPOT peptide array binding signal intensity,[74],133
same,SPOT peptide array binding signal intensity,[1],291
same,SPOT peptide array binding signal intensity,[2],83.8
same,SPOT peptide array binding signal intensity,[3],3.75
same,SPOT peptide array binding signal intensity,[4],1320
same,SPOT peptide array binding signal intensity,[5],244
same,SPOT peptide array binding signal intensity,[6],317
same,SPOT peptide array binding signal intensity,[7],4
same,SPOT peptide array binding signal intensity,[8],1.5
same,SPOT peptide array binding signal intensity,[9],≤ 0
same,SPOT peptide array binding signal intensity,[10],7.5
same,SPOT peptide array binding signal intensity,[11],19.5
same,SPOT peptide array binding signal intensity,[12],6
same,SPOT peptide array binding signal intensity,[13],508
same,SPOT peptide array binding signal intensity,[14],≤ 0
same,SPOT peptide array binding signal intensity,[15],160
same,SPOT peptide array binding signal intensity,[16],232
same,SPOT peptide array binding signal intensity,[17],1
same,SPOT peptide array binding signal intensity,[18],303
same,SPOT peptide array binding signal intensity,[19],208
same,SPOT peptide array binding signal intensity,[20],47.5
same,SPOT peptide array binding signal intensity,[21],8.5
same,SPOT peptide array binding signal intensity,[22],150
same,SPOT peptide array binding signal intensity,[23],222
same,SPOT peptide array binding signal intensity,[24],53.7
same,SPOT peptide array binding signal intensity,[25],562
same,SPOT peptide array binding signal intensity,[26],266
same,SPOT peptide array binding signal intensity,[27],430
same,SPOT peptide array binding signal intensity,[28],27
same,SPOT peptide array binding signal intensity,[29],2.75
same,SPOT peptide array binding signal intensity,[30],273
same,SPOT peptide array binding signal intensity,[31],53.8
same,SPOT peptide array binding signal intensity,[32],3
same,SPOT peptide array binding signal intensity,[33],36
same,SPOT peptide array binding signal intensity,[34],31.8
same,SPOT peptide array binding signal intensity,[35],41
same,SPOT peptide array binding signal intensity,[36],444
same,SPOT peptide array binding signal intensity,[37],34.2
same,SPOT peptide array binding signal intensity,[38],761
same,SPOT peptide array binding signal intensity,[39],56.2
same,SPOT peptide array binding signal intensity,[40],116
same,SPOT peptide array binding signal intensity,[41],37
same,SPOT peptide array binding signal intensity,[42],68.2
same,SPOT peptide array binding signal intensity,[43],≤ 0
same,SPOT peptide array binding signal intensity,[44],200
